From PubChem BioAssay AID686954 (Sanford-Burnham Center for Chemical Genomics, 2013)
Out of some 30,000 compounds screened, about 240 (0.8%) were called active.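 The calls were made as follows: active = at 10 µM dose, at least 30% inhibition, measured as corrected fluorescence normalized to stimulator and neutral control wells; inactive = the rest.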 Shown is part of a subset that was picked to be rich in actives.

Biological target: Protein artemis (Homo sapiens) (UniProt Q96SD1)
Assay: Artemis endonuclease inhibitors, primary screen, biochemical, fluorescence intensity, FAM/BHQ-1 hairpin substrate (AID 686954)
Conditions: recombinant Artemis, quenched FAM hairpin cleavage fluorescence; at 10 µM; stronger effect = higher value

Sequence of Protein artemis (Homo sapiens) (Q96SD1 whole entry, looked up): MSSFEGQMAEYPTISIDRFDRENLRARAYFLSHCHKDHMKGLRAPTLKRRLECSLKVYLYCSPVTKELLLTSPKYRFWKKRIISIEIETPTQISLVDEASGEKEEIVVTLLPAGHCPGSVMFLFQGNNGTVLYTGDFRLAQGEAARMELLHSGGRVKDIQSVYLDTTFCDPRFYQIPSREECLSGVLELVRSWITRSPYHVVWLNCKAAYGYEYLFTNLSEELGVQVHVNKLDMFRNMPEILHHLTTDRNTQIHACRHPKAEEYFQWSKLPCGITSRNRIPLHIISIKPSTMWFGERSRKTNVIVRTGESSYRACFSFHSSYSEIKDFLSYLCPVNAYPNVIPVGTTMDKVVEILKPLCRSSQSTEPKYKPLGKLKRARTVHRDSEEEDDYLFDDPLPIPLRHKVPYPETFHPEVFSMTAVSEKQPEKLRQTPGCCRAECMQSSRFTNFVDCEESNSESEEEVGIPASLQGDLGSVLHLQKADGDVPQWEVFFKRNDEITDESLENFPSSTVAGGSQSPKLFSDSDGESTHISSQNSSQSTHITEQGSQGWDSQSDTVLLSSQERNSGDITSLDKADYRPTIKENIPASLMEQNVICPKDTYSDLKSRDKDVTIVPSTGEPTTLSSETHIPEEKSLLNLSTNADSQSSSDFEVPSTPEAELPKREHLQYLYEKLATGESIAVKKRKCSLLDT

| Structure (SMILES) | inhibition |
| --- | --- |
| CS(=O)(=O)n1nc(-c2ccccc2)nc1NCc1ccco1 | -21.9% (inactive) |
| CCCc1nc2sc3c(c2c(=O)n1NC(=O)CCCl)CCCC3 | -7.23% (inactive) |
| CCOC(=O)N1CCN(C(=O)CN(C2CCCCC2)S(C)(=O)=O)CC1 | -1.82% (inactive) |
| COc1ccc(/C(O)=C2/C(=O)C(=O)N(c3nc(C)c(C)s3)C2c2ccco2)cc1 (stereo not given) | 8.17% (inactive) |
| Cc1ccc(NC(=S)NC2CCCC2)cc1 | 1.01% (inactive) |
| CC1CN(c2nc(-c3ccccc3)nnc2-c2ccccc2)CC(C)O1 (stereo not given) | 3.23% (inactive) |
| Cc1ccc(N2CCN(C3=NC(=O)/C(=C\c4cccs4)S3)CC2)cc1 | 30.4% (active) |
| CN(C)CCNC(=O)Nc1cccc(Cl)c1Cl | -0.2% (inactive) |
| C=CCn1c(SCC(=O)c2c(N)n(C)c(=O)n(C)c2=O)nc2sc(CC)cc2c1=O | 9.01% (inactive) |
| COCCn1c(C)cc(C(=O)CSc2ncnc3sc4c(c23)CCC4)c1C | -1.83% (inactive) |
| COc1ccc(C(=O)N2CC3(C)CC2CC(C)(C)C3)cc1OC (stereo not given) | -3.98% (inactive) |
| COc1ccc(C2C(C(C)=O)=C(O)C(=O)N2c2nccs2)cc1 (stereo not given) | -6.55% (inactive) |
| N=c1c2c3c(sc2nc2n1CCCCC2)CCCC3 | -6.19% (inactive) |
| COC(=O)/C=C/C(=O)NCc1ccco1 | 25.1% (inactive) |
| CN1/C(=c2/s/c(=C3/C(=O)N(c4ccccc4)NC3=Nc3ccccc3)n(C)c2=O)C(C)(C)c2ccccc21 | 15.8% (inactive) |
| C[C@H](NC(=O)NCCc1ccccc1)C(=O)O | -9.76% (inactive) |
| O=S(=O)(c1cccc2nonc12)N1CCN(c2cccc(Cl)c2)CC1 | -9.46% (inactive) |
| Cc1ccc(NC(=S)NC(=O)c2ccc(-c3ccccc3)cc2)c(C)c1 | 8.05% (inactive) |
| Cc1cc(C)n(-c2nc(SCC(=O)N3CCCC3)c3c4c(sc3n2)CCCC4)n1 | 40.1% (active) |
| Cc1c(C(=O)NCc2ccccc2)cnn1-c1ccccc1 | 0.06% (inactive) |
